# “And” between values parts separate entries of the source, which are not always exact repeats. Identical values can stand only once. Inconclusive results are not listed. Unmarked numbers belong to inactive results. The source made the active and inactive calls. Calls follow the shape of the dose curve; as a rule, active = well fitted cell-killing curve with a large enough effect in the repeat runs; inconclusive = weak or mixed curves, or effect the other way; inactive = no such curve, though single readings can be large or run the other way.
# Experiment: qHTS assay to identify small molecule agonists of the RXR signaling pathway - cell viability counter screen (AID 1159529); also: nearly all actives have a fitted effect of over 50% in size
# Details: RXR-alpha-bla HEK293T viability, CellTiter-Glo, 16 h; series mostly up to 76.8 µM; activity change, negative = cytotoxicity: at the top concentration
# Source text: National Center for Advancing Translational Sciences [NCATS]
# NIH Chemical Genomics Center [NCGC]
# U.S. Environmental Protection Agency [EPA]
# National Institutes of Environmental Health Sciences [NIEHS]
# National Toxicology Program [NTP]
# U.S. Food and Drug Administration [FDA]
# The Retinoid X receptor (RXR), a nuclear hormone receptor expressed in liver, spleen, placenta, epidermis, central nervous system. These receptors are able to form homo and heterodimers with other nuclear receptors and due to this heterodimerizing ability, RXR functions as master regulators producing diverse physiological effects. Three subtypes of RXR exist; alpha, beta and gamma. Retinoid X receptor alpha (RXR-alpha) has potential roles in metabolic signaling pathways, skin alopecia, dermal cysts, cardiac development, insulin sensitization etc. Therefore screening environmental chemicals on RXR-alpha signaling can be used for the studies focused on such therapeutic applications. For quantification of RXR-alpha ligands signaling, GeneBLAzer RXR alpha-UAS-bla HEK 293T (Life Technologies, Carlsbad, CA) cells containing a beta-lactamase reporter-gene under control of Retinoid X receptor-alpha response element were used to screen Tox21 10K library. The cytotoxicity of the Tox21 compound library against the RXR-alpha HEK 293T cell line was tested in parallel by measuring cell viability using CellTiter-Glo assay (Promega Corporation, Madison, WI) in the same wells.
# Tox21 Assay Protocol Summary:
# RXR-alpha HEK 293T cells were dispensed at 2,000 cells/6 uL of assay medium containing 2% charcoal-stripped FBS using a Multidrop Combi (ThermoFisher Scientific, Waltham, MA) dispenser. The assay was performed in black wall/clear-bottom 1536-well plates (Greiner Bio-One North America Inc. Monroe, NC). Tetraoctyl ammonium bromide was used as a positive control in the cytotoxicity screen. After the assay plates were incubated at 37 C and 5% CO2 for 5 hr, 23 nL of compounds dissolved in DMSO, positive control or DMSO only were transferred to the assay plate by a Pintool station (Kalypsys, San Diego, CA). The assay plates were incubated at 37 C and 5% CO2 for 16 hr. One uL of LiveBLAzer B/G FRET substrate (Life Technologies) was added using a Flying Reagent Dispenser (FRD) (Aurora Discovery, San Diego, CA) and the plates were incubated at room temperature for 2 hr. Fluorescence intensity (405 nm excitation, 460/530 nm emission) was measured using an Envision plate reader (PerkinElmer, Shelton, CT). For cytotoxicity, 4 uL/well of CellTiter-Glo reagent was added into the assay plates using an FRD. After 30 min incubation at room temperature, the luminescence intensity was measured using a ViewLux plate reader (PerkinElmer).
# % is scaled to controls: 0 for no effect and ±100 for the full control effect; potency is read from the fitted curve at half-maximal effect.
SMILES,"activity change, negative = cytotoxicity",Potency
NNCCO,3.7%,
CCCC[P+](CC)(CCCC)CCCC (tested in a mixture with another compound),-28.8%,
O=C(N[C@H]1CN2CCC1CC2)c1ccc2c(c1)OCCO2,12.7%,
CCCC(C)(COC(N)=O)COC(=O)NC(C)C (stereo not given),,inactive
CN(C1CCCCC1)C1CCCCC1,3.54%,
O=C1NC(=O)C(=O)C(=O)N1,1.46%,
CCCCCBr,2.23%,
CCC(C)Cl (stereo not given),10.4%,
CON(C)C(=O)Nc1ccc(Cl)cc1,10.9%,
CCCCCCCCCCCCN(C)C,-19.3%,
CC(C)c1ccc(OP(=O)(Oc2ccc(C(C)C)cc2)Oc2ccc(C(C)C)cc2)cc1,,19.6 µM (active) and 19.5 µM (active)
CCOc1cccc(C2(N3CCN(c4ccccc4)CC3)CCC(C)CC2)c1 (stereo not given),0.995%,
CC(C)(C)NCC(O)c1cc(Cl)c(N)c(C(F)(F)F)c1 (stereo not given),2.24% [at 35.3 µM],
C[N+](C)(C)CCOC(=O)C(O)(c1ccccc1)c1ccccc1,-1.79% [at 35.3 µM],
COc1cc(CC(C)N)c(OC)cc1Br (stereo not given),0.389%,
Cc1ccc(N)c(C)c1,,inactive
O=C(NCNC(=O)NC1C(=O)NC(=O)N1CO)NC1C(=O)NC(=O)N1CO (stereo not given),18.5%,
O=C(Cl)OCCOCCOC(=O)Cl,0.75%,
CCOC(=O)c1cncn1C(C)c1ccccc1 (stereo not given),13.4% [at 35.3 µM],
CCCN(CCC)c1c([N+](=O)[O-])cc(C(C)C)cc1[N+](=O)[O-],-29.4%,

SMILES,"activity change, negative = cytotoxicity",Potency
COP(=O)(OC)OC(Br)C(Cl)(Cl)Br (stereo not given),-19.2%,
CCOP(=S)(OCC)SCSc1cc(Cl)ccc1Cl,6.1%,
C1CCNCC1,-0.549%,
N#CC1(N=NC2(C#N)CCCCC2)CCCCC1,-26%,
C=C(Cl)Cl,2.38%,
C=C(C)C(=O)OCCCCOC(=O)C(=C)C,-5.82%,
Cc1ccccc1,5.68%,
CC(C)c1ccc(NC(=O)N(C)C)cc1,0.366%,
CCSCc1ccccc1OC(=O)NC,-4.75%,
CC(=O)OC(c1ccccc1)C(Cl)(Cl)Cl (stereo not given),-8.3%,
C[C@H]1[C@@H]2Cc3ccc(O)cc3[C@@]1(C)CCN2C,2.23% [at 200 µM],
CN1C(=O)CN=C(c2ccccc2)c2cc([N+](=O)[O-])ccc21,5.53% [at 35.3 µM],
OC[P+](CO)(CO)CO,0.136%,
CCCCC1C(=O)NC(=O)N(C2CCCCC2)C1=O (stereo not given),1.75% [at 35.3 µM],
C#C[C@]1(O)CC[C@H]2[C@@H]3CCC4=CC(=O)CCC4=C3C=C[C@@]21CC,2.52% [at 35.3 µM],
COc1ccc(C(=O)c2c(C)n(CCN3CCOCC3)c3ccccc23)cc1,5.24% [at 35.3 µM],
CC(C)CCON=O,0.976%,
OCC1CO1 (stereo not given),,inactive
C=CCN1C[C@H](C)N([C@H](c2ccc(C(=O)N(CC)CC)cc2)c2cccc(OC)c2)C[C@H]1C,-0.0304% [at 35.3 µM],
CC(Cl)C(=O)O (stereo not given),-1.52%,
